# Experimental data taken from article PMC7819943, “Rice protein-binding microarrays: a tool to detect cis-acting elements near promoter regions in rice”.
# The full ranking holds about 68,000 sequences; the median of “fluorescence intensity (a.u.)” is about 9,100, and the highest 2% start at about 16,000. Only a selection was taken, and the highest values are over-represented in it overall.
# Target: OsWRKY34 (Oryza sativa, UniProt Q0JBA9 1-250)
# Test: protein-binding microarray (RPBM); PBS, 2% BSA, 51.3 ng/ul salmon testes DNA, 50 uM zinc acetate, 200 nM TF, 25 C, 1 h; high values mean tight binding
# Conditions: protein: recombinant; tags: N-terminal polyhistidine and DsRed monomer fusion (pET32a); label: CyDye5-dUTP incorporated in the synthesized complementary strand; 3' TTTTT single-stranded linker to array surface; dsDNA, one strand shown
# Summary of the method: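 The binding signal is fluorescence intensity per feature, in arbitrary units, read on an Axon 4000B scanner. Polyhistidine- and DsRed-tagged transcription factors (N-terminal fusions) from E. coli BL21-CodonPlus were purified on Ni–NTA and applied at 200 nM for 1 h at 25 °C to a double-stranded, BSA-blocked custom Agilent array in buffer with 50 µM zinc acetate.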
# Sequence of OsWRKY34 (Q0JBA9 entry or part of it): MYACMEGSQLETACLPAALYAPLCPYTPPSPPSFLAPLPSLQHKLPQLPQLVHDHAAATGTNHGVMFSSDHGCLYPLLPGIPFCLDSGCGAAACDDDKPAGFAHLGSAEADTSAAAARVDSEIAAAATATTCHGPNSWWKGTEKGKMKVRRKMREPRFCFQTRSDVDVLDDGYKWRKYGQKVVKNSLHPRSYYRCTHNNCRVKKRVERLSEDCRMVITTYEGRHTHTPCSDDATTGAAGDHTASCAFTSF
row,Sequence,binding signal
1,TGGTTTGCGGTGGTGCGCGCGCGGCTTCTTCTCGGGGTGGCGGAGTCACCTAGTGCAG,9070 fluorescence intensity (a.u.)
2,CAATGGAGGGGTGTTTTTTTTTCTATTTTTCTAAATAATTCGGAGTCACCTAGTGCAG,14800 fluorescence intensity (a.u.)
3,TTCGGGCATACGCCACCCCGCCTTGTCATCCACCGCGCCCCGGAGTCACCTAGTGCAG,8470 fluorescence intensity (a.u.)
4,TCTGTATATATTACTACTTGCGTTTCTCTTTCTTTCTTCCCGGAGTCACCTAGTGCAG,11000 fluorescence intensity (a.u.)
5,TTTTAAAACTGCTGGGATTTTGCTTTCTGTTTCTTCAATGCGGAGTCACCTAGTGCAG,10900 fluorescence intensity (a.u.)
6,CCTCTCACTGCTAGTGCCCCACACCGTTCTTCGCTGCCCACGGAGTCACCTAGTGCAG,11800 fluorescence intensity (a.u.)
7,TTTTGTCATTGTCAAATTTTGATAAGTTTGTCAAAATTTTCGGAGTCACCTAGTGCAG,9080 fluorescence intensity (a.u.)
8,ATTTCCCCTGAACTCTACGTTTACAGGTTATGGTTATCTCCGGAGTCACCTAGTGCAG,8350 fluorescence intensity (a.u.)
9,CCACGACACCGCTTCCAGCCCACGCAACCCTCGAACAATGCGGAGTCACCTAGTGCAG,8170 fluorescence intensity (a.u.)
10,TTTGCAATATCAGGGGTGTGTTACATATGTATTTCGATTTCGGAGTCACCTAGTGCAG,12400 fluorescence intensity (a.u.)
11,GACTTTAGTCAAAGTCATGTTGTTTCAAGTTTGACTAATTCGGAGTCACCTAGTGCAG,18800 fluorescence intensity (a.u.)
12,TCGCTAGTAGCTGTTGCTGCCTCTCCACCGCGTCCCTCTCCGGAGTCACCTAGTGCAG,11000 fluorescence intensity (a.u.)
13,CTACACTCCTAATCTCTCTCTCTTTCTCGAGTGGAATCCACGGAGTCACCTAGTGCAG,8970 fluorescence intensity (a.u.)
14,ATCTTTCTTATGCTGGCCATGATCTATGTTGCTGTTTTTGCGGAGTCACCTAGTGCAG,17700 fluorescence intensity (a.u.)
15,TGATTTTTTAGGGAGGGGTGGTTAGTATAAGAGGGTTTTCCGGAGTCACCTAGTGCAG,20000 fluorescence intensity (a.u.)
16,CGCGCCGGGTGGCGTTGGTGTTGGCGCCGGGGAGGGTCAGCGGAGTCACCTAGTGCAG,9140 fluorescence intensity (a.u.)
17,GACCGAGAGCAGGCGACGGGGTGGGTGGAGGTAGTGAGAACGGAGTCACCTAGTGCAG,9200 fluorescence intensity (a.u.)
18,CTGGGGTTGGCCTGGGCTGATATATGTTTGGCGCTCAAAACGGAGTCACCTAGTGCAG,11100 fluorescence intensity (a.u.)
19,GTGCTGTGATTGGCCGCGCGGGATTTCCTGGGCGGGCGGGCGGAGTCACCTAGTGCAG,15500 fluorescence intensity (a.u.)
20,GGGAGAGGTGGAGACCAGGAGGTGGGGTGGCGGAGGTCATCGGAGTCACCTAGTGCAG,14300 fluorescence intensity (a.u.)
21,CTACTTTACCAGCTCATCTATCACATCTTAACTGTATTTTCGGAGTCACCTAGTGCAG,10300 fluorescence intensity (a.u.)
22,CGAGACCGACTGATGCTACAACTTCTGTCCTTGCTCCGGCCGGAGTCACCTAGTGCAG,8620 fluorescence intensity (a.u.)
23,ACTCTCTCCGTCCTTAAATATTTGACGCCGTTGACTTTTTCGGAGTCACCTAGTGCAG,30600 fluorescence intensity (a.u.)
